FBW7 activator: FBW7 E3 ligase activators, primary screen, biochemical, AlphaScreen, human; actives 0.13% (n = 650,000); F-box/WD repeat-containing protein 7 (Homo sapiens), Q969H0; AlphaScreen FBW7–phospho-cyclin E peptide binding, activator screen; normalized activity (activation), % at 26.1 µM; in the data active means normalized activity above about 1.9%;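 further: purified mutant Fbw7 with reduced substrate affinity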
GPR151 ag: activators of human GPR151, primary screen, cell-based, PathHunter beta-arrestin, luminescence; G-protein coupled receptor 151 (Homo sapiens), Q8TDV0; PathHunter beta-arrestin GPR151 cells; activation, % at 11.2 µM; actives 1% (n = 650,000); AID 1508602, 2020; in the data active means activation above about 4.9%
Target sequence (Q8TDV0 whole entry, looked up): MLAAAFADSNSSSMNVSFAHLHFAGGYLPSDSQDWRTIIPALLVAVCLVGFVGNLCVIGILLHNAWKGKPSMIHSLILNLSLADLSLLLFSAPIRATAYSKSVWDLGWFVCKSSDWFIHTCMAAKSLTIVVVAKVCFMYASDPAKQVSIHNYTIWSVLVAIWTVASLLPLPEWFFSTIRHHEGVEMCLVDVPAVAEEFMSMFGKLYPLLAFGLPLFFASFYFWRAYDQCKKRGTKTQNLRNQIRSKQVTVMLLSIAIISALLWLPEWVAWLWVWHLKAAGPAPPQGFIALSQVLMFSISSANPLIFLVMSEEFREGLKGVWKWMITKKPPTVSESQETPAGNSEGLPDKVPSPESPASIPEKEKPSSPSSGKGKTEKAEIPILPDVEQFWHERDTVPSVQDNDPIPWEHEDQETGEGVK
MITF inh: MITF inhibitors, primary screen, biochemical, AlphaScreen, human; AlphaScreen MITF homodimerization, bead proximity signal; Microphthalmia-associated transcription factor (Homo sapiens), O75030; AID 1259374, 2018; inhibition, % at 2.6 µM; actives 0.91% (n = 650,000); in the data active means inhibition above about 50%
TEAD-YAP block: TEAD-YAP interaction inhibition, primary screen, TEAD-YAP interaction inhibitor project, luminescence, HEK-TIYL cells; TEAD-Gal4/YAP UAS-luciferase luminescence; inhibition, % at 9.12 µM; actives 1.4% (n = 640,000); in the data active means inhibition above about 32%
GPR151 conf act: GPR151 activators, triplicate retest, confirmation, cell-based, PathHunter beta-arrestin, luminescence; AID 1508609, 2020; GPR151 PathHunter beta-arrestin cells, 90 min; % of EA-reagent control over plate median; 6,700 tested, under 10 active; shares compounds with GPR151 ag; activation, % at 11.2 µM;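 active means mean percent activation across replicates above the confirmation screen cutoff of 4.91%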
GPR119 ag: GPR119 activators in beta-arrestin cells, counter-screen for GPR151 activator project, cell-based, PathHunter beta-arrestin, luminescence, triplicate; shares compounds with GPR151 ag; activation, % at 11.2 µM; actives 0.3% (n = 6,700); 90 min; 0 = compound-well median, 100 = enzyme-acceptor control; AID 1508611, 2020;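 active means mean percent activation in the counterscreen above 29.09%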;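 further: counterscreen on off-target GPR119 to flag nonselective hits from the GPR151 activator screen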
Of the large screens only hits and unclear results are named; the others gave an inactive call (follow-up assays come after a bar, where shown). Compounds with a hit are over-represented: about 3.4% of the library has one in this group of screens.

N/C(=N/OCc1ccc(Cl)c(Cl)c1)c1nonc1N	GPR151 ag 8.7 | GPR151 conf act inactive | GPR119 ag inactive
O=C(NCCC1CCCCN1S(=O)(=O)c1ccccc1)Nc1ccc(Cl)cc1 (stereo unspecified)	GPR151 ag 8.1 | GPR151 conf act inactive | GPR119 ag inactive
N#Cc1ccc(NC(=O)c2cc([N+](=O)[O-])ccc2Sc2nnnn2-c2ccccc2)cc1	none
COc1ccc(Cl)cc1NC(=O)CCc1nnc2ccc(N3CCN(C)CC3)nn12	GPR151 ag 5.1 | GPR151 conf act inactive | GPR119 ag inactive
Cc1cc(N)n(-c2ccc(OC(F)(F)F)cc2)n1	none
O=C1CSC(c2ccc(Br)cc2)N1c1ccc(F)cc1F (stereo unspecified)	none
CCCn1c(=NC(=O)C(C)(C)C)c(C(=O)OCC)cc2c(=O)n3ccccc3nc21	none
Cc1cccc(NC(=O)CSc2nc3c(c(=O)n2-c2ccc(F)cc2)SCC3)c1	GPR151 ag 6.5 | GPR151 conf act inactive | GPR119 ag inactive
COC(=O)C1CCN(C(=O)CC(C)(C)C)CC1	GPR151 ag 6.1 | GPR151 conf act inactive | GPR119 ag inactive
CCOC(=O)c1sc(=NC(=O)c2cccc3ccccc23)n(C)c1C	GPR151 ag 7.8 | GPR151 conf act inactive | GPR119 ag inactive
COC(=O)c1ccc(-c2nc3cc(NC(C)=O)c(N)cc3o2)cc1	none
COC(=O)c1cnn(-c2ccc(C)cc2)c1-n1cccc1	none
CS(=O)(=O)Nc1nc(CC(=O)O)cs1	GPR151 ag 5.2 | GPR151 conf act inactive | GPR119 ag inactive
CCOC(=O)c1cc2c(=O)n3ccccc3nc2n(C(C)C)c1=NC(=O)c1cccc(OC)c1	none
CCC(Sc1nc2cc3c(cc2c(=O)n1CCCCCC(=O)NCc1ccc(OC)cc1)OCO3)C(=O)NCc1ccco1 (stereo unspecified)	GPR151 ag 5.0 | GPR151 conf act inactive | GPR119 ag inactive
NC(=O)CCC/C=C\C[C@@H]1[C@@H](/C=C/[C@@H](O)CCc2ccccc2)[C@H](O)C[C@@H]1O	GPR151 ag 7.0 (no result: FBW7 activator, TEAD-YAP block) | GPR151 conf act inactive | GPR119 ag inactive
CC(C)c1ccc(-c2nc(C(N)=O)c3[nH]c(=O)n(C(C)C)c3n2)cc1	none
Cc1ccnc(NC(=O)NC2CC(=O)N(c3ccccc3)C2)c1 (stereo unspecified)	GPR151 ag 6.1 | GPR151 conf act inactive | GPR119 ag inactive
COc1cccc(C(=O)NNc2nc3c(C)cccc3s2)c1	none
Cc1nnc(N/N=C/c2cc(C)n(-c3ccc(F)cc3)c2C)n1N	GPR151 ag 6.3 | GPR151 conf act inactive | GPR119 ag inactive
O=C(/C=C/c1ccc([N+](=O)[O-])cc1)Nc1ccccc1Cl	GPR151 ag 7.4 | GPR151 conf act inactive | GPR119 ag inactive
O=C(COc1ccc(C(=O)c2ccccc2)cc1)Nc1nc2ccccc2[nH]1	none
CCn1c2ccccc2c2cc(NC(=O)Cn3cnc4c3c(=O)n(C)c(=O)n4C)ccc21	GPR151 ag 6.1 | GPR151 conf act inactive | GPR119 ag inactive
Cn1cc(-c2cnc3c(n2)[nH]c(=O)n3CC2CC2)cn1	GPR151 ag 7.7 | GPR151 conf act inactive | GPR119 ag inactive
CN(C)c1ccc(CN2CCN(c3ncccn3)CC2)cc1	none
Clc1ccc(Nc2nc(-c3ccncc3)nc3ccccc23)cc1	none
O=C(NCc1cccs1)NC12CC3CC(CC(C3)C1)C2	none
O=C(CCC(=O)Nc1ccccc1Cl)NNC(=S)Nc1ccc2c(c1)OCO2	none
N#C/C(=C/c1ccccc1[N+](=O)[O-])c1ccc2c(c1)OCO2	GPR151 ag 5.7 | GPR151 conf act inactive | GPR119 ag inactive
C=C(C)CNC(=S)Nc1ccccn1	none
COc1cc(/C=C2/N=C(c3ccc(-c4ccccc4)cc3)OC2=O)cc(OC)c1OC	none
CCCCOc1ccc(NC(=O)CC)cc1	none
CCCCN(CC)C(=O)c1ccc([N+](=O)[O-])cc1Cl	GPR151 ag 7.7 | GPR151 conf act inactive | GPR119 ag inactive
CC(=O)c1cccc(NC(=O)COc2ccccc2[N+](=O)[O-])c1	GPR151 ag 6.2 | GPR151 conf act inactive | GPR119 ag inactive
Cc1cccc(OCC(=O)Nc2cccc(O)c2)c1	GPR151 ag 5.9 | GPR151 conf act inactive | GPR119 ag inactive
COc1ccc2c(c1)OC(C)CN(CC(=O)N1CCCCCCC1)C2 (stereo unspecified)	none
COc1ccc(NC(=O)Cc2ccccc2[N+](=O)[O-])cc1OC	GPR151 ag 6.5 | GPR151 conf act inactive | GPR119 ag inactive
COCCNC(=O)c1cccc(OC2CCN(C(C)CSC)CC2)c1 (stereo unspecified)	GPR151 ag 7.0 | GPR151 conf act inactive | GPR119 ag inactive
COc1ccc(S(=O)(=O)N(CC(=O)O)Cc2ccccc2)cc1C	none
Cc1ccc(C)n1-c1ccc(C(=O)O)c(C(=O)O)c1	none
CCCCCCc1cc(O)c2c(C)cc(=O)oc2c1	GPR151 ag 7.0 | GPR151 conf act inactive | GPR119 ag inactive
O=C1NC(=S)NC(=O)C1=Cc1cccc(OCc2ccc(C(=O)O)cc2)c1	none
Nc1c(C(=O)Nc2ccc3c(c2)OCCO3)sc2nc3cc4c(cc3cc12)OCCO4	none
CCOc1cccc(C2NC(=O)NC(C)=C2C(=O)OC2CCCCCC2)c1 (stereo unspecified)	GPR151 ag 5.7 | GPR151 conf act inactive | GPR119 ag inactive
O=C(c1ccccc1)c1cccc(N2C(=O)c3ccc([N+](=O)[O-])cc3C2=O)c1	none
COc1cccc(CN(CCN(C)C)C(=O)[C@@H](Cc2ccc(-c3cn[nH]c3)cc2)NC(=O)C(C)O)c1 (stereo partly specified)	GPR151 ag 5.1 | GPR151 conf act inactive | GPR119 ag inactive
O=C(N/N=C/c1c(O)ccc2ccccc12)c1c[nH]c2ccccc12	none
Cc1cc(NCCc2ccc(S(N)(=O)=O)cc2)nc2c(C)cccc12	none
CN(Cc1nnc(-c2ccccc2)o1)Cc1cc(-c2ncccn2)ccc1O	GPR151 ag 11 | GPR151 conf act inactive | GPR119 ag inactive
CC1=C(C#N)C(=O)N(C)C(=O)/C1=C/c1ccc(-c2cccc(Cl)c2C)o1	GPR151 ag 5.0 | GPR151 conf act inactive | GPR119 ag inactive
C=CCN=c1c([N+](=O)[O-])nn(C)n1O	none
